In PubChem BioAssay (NCATS) one finds Potency data, which are given here for 35 compounds.

Inconclusive results are not listed. Where a call stands in place of a potency, no number is given. Active and inactive are the calls of the source. Calls come from the whole dose curve; as a rule, active = well fitted inhibition curve with a large enough effect; inconclusive = small, poorly fitted or top-dose-only effect; inactive = flat fitted curve, though single readings scatter.

Chain of Lysine-specific demethylase 5B (Homo sapiens) (Q9UGL1 whole entry, looked up): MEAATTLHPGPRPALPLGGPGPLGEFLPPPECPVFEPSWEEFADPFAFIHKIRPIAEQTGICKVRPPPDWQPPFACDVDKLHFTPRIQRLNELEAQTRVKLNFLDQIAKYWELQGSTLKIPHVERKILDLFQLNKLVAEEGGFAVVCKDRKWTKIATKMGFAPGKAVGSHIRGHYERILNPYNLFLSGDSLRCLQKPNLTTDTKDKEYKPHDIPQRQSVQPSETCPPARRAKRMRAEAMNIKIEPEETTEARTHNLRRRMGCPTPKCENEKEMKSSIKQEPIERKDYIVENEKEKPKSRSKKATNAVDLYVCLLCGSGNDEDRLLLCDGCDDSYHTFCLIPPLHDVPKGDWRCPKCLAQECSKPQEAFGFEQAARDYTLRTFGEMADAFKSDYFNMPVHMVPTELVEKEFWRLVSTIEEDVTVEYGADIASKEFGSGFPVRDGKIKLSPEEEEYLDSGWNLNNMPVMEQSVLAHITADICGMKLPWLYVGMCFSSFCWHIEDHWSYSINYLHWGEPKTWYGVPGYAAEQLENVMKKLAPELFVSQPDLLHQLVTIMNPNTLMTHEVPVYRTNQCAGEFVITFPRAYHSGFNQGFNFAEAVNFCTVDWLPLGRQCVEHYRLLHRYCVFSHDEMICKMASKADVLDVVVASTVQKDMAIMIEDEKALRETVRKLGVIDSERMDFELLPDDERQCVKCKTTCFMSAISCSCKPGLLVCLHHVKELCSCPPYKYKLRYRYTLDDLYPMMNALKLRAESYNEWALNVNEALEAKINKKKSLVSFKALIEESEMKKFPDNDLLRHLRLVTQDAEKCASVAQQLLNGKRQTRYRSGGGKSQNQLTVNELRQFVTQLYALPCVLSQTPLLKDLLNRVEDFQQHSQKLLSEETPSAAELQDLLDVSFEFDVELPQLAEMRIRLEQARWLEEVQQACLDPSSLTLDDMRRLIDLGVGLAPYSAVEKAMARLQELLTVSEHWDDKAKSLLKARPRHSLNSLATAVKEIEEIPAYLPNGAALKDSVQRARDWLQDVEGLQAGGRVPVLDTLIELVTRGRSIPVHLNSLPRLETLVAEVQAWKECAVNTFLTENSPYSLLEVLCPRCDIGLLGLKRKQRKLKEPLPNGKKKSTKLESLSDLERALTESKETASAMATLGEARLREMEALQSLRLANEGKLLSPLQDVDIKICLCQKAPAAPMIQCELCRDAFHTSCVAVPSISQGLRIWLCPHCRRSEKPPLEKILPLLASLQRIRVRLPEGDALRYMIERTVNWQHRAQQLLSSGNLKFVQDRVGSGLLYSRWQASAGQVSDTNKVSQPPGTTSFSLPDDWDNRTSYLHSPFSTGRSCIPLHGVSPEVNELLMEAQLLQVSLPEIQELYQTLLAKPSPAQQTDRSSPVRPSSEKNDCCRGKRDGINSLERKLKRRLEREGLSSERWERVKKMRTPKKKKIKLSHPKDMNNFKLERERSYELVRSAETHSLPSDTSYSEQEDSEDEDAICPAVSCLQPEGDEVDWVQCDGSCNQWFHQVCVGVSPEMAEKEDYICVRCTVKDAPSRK

The subject of one assay is Zika virus NS2B-NS3 protease. Nature of the assay: Primary screen GU AMC qHTS for Zika virus inhibitors (AID 1347154). Note: nearly all actives have a fitted effect of over 70% in size. Note: potency is the fitted concentration of half-maximal effect. Particulars: Zika NS2B-NS3 unlinked protease, AMC fluorogenic substrate; series mostly up to 54.1 µM. The essentials: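 Fluorogenic AMC-substrate cleavage by noncovalent NS2B-NS3 protease complex (25 nM, pH 8.0 Tris buffer with Tween 20) followed for 15 minutes at room temperature (~20% conversion). Percent inhibition from ex340/em450 signal change, fitted by 4-parameter Hill equation.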
(In general: Quantitative high-throughput screening tests each substance at several concentrations.)
In the case of `NC(C(=O)O)c1cc(=O)[nH]o1` (centres undefined), the Potency entry is “inactive”.

As to `NC(N)=NOCC[C@H](N)C(=O)O`, the Potency entry was “inactive”.

As to `CC(=O)c1c(O)c(C)c(O)c(Cc2c(O)c3c(c(C(=O)/C=C/c4ccccc4)c2O)OC(C)(C)C=C3)c1O`, the Potency result is “inactive”.

On to `N[C@@H](Cn1oc(=O)[nH]c1=O)C(=O)O`, for which the Potency entry is “inactive”.

Turning to `Cc1cc(C)cc(C(=O)OC2C[C@H]3CC[C@@H](C2)N3C)c1` (some centres undefined), the Potency result was “inactive”.

`CC(Cc1ccc(OCC(=O)O)cc1)NCC(O)c1cccc(Cl)c1` (centres undefined): the Potency entry is “inactive”.

Take `CCCN(CCC)CCc1c[nH]c2ccc(C(N)=O)cc12`: the Potency entry was “inactive”.

Regarding `C[N+]1(C)CCN(c2ccccc2)CC1`, the Potency result was “inactive”.

For `COC(=O)N1CCN(C(=O)Cc2ccc(Cl)c(Cl)c2)C(CN2CCCC2)C1` (centres undefined), the Potency entry is “inactive”.

With `C=C(C)[C@H]1O[C@H]2CC[C@@]3(C)[C@@](O)(CC[C@H]4[C@@H]5OC(C)(C)[C@H]6C[C@@H]7C(=C)Cc8c(Cl)cc9[nH]c(c5c9c8[C@@]76O)[C@@]43C)[C@]23O[C@@H]3[C@H]1O`, the Potency entry was “inactive”.

Regarding `CN1c2ccccc2C(NCCCCCCC(=O)O)c2ccc(Cl)cc2S1(=O)=O` (centres undefined), the Potency entry is “inactive”.

On to `CN1C2CCC1CC(OC(c1ccccc1)c1ccccc1N)C2` (centres undefined), for which the Potency result is “inactive”.

For the compound `CC(N)Cc1c[nH]c2ccc(OCc3cccs3)cc12` (centres undefined), the Potency entry is “inactive”.

With `CCCSP(=O)(OCC)SCCC`, the Potency entry was “inactive”.

For the compound `Nc1ccc(CCN2CCN(c3cccc(C(F)(F)F)c3)CC2)cc1`, the Potency entry is “inactive”.

Take `CCCN(CCC)C1Cc2cc(OC)c(OC)cc2C1`: the Potency result was “inactive”.

In the case of `C[N+](C)(C)CC#CCN1CCCC1=O`, the Potency result is “inactive”.

In the case of `CN1CCC(c2c[nH]c3ccc(O)cc23)CC1`, the Potency entry was “inactive”.

`c1ccc2c(N3CCNCC3)cccc2c1`: the Potency result was “inactive”.

Consider `O=c1c2ccccc2[se]n1-c1ccccc1`, for which the Potency entry is “inactive”.

For the compound `CCNC(=O)[C@H]1O[C@@H](n2cnc3c(N)ncnc32)[C@H](O)[C@@H]1O`, the Potency result was “inactive”.

On to `NCCc1c[nH]c2ccc(C(N)=O)cc12`, for which the Potency entry is “inactive”.

`O=[N+]([O-])c1ccc2nc(N3CCNCC3)ccc2c1`: the Potency result is “inactive”.

In the case of `C[N+](C)(C)CC#CCOC(=O)Nc1cccc(Cl)c1`, the Potency entry was “inactive”.

Turning to `Cc1[nH]c2ccc(O)cc2c1CCN`, the Potency entry was “inactive”.

On to `C[CH2][Hg][S]c1ccccc1C(=O)O`, for which the Potency result was “inactive”.

Turning to `COc1ccc2[nH]cc(CCN)c2c1`, the Potency result was “inactive”.

For `CC(N)Cc1c[nH]c2ccc(O)cc12` (centres undefined), the Potency result is “inactive”.

Regarding `N#CC(C#N)=Cc1cc(O)c(O)c(O)c1`, the Potency entry was “inactive”.

`CC(C)(C)c1cc(C=C(C#N)C#N)cc(C(C)(C)C)c1O`: the Potency entry is “inactive”.

As to `C[N+]1(C)CCOC(O)(c2ccc(-c3ccc(C4(O)C[N+](C)(C)CCO4)cc3)cc2)C1` (centres undefined), the Potency entry was “inactive”.

For the compound `CCCN(CCC)CCc1ccc(O)c(O)c1`, the Potency result is “inactive”.

Take `Cc1cccc(C(C)c2cnc[nH]2)c1C` (centres undefined): the Potency result is “inactive”.

With `CN1CC[C@@]2(C)c3cc(OC(=O)Nc4ccccc4)ccc3N(C)[C@@H]12`, the Potency result was “inactive”.

Take `O=c1ccc2[nH]cc(C3=CCNCC3)c2[nH]1`: the Potency was 26.7 µM (active).

The target in another assay is Lysine-specific demethylase 5B (Homo sapiens) (UniProt Q9UGL1). Nature of the assay: Optimization screen for KDM5B Histone Demethylases FDH coupled qHTS against the LOPAC library (AID 1347166). Conditions: KDM5B demethylation, FDH-coupled NADH fluorescence (FDH is formaldehyde dehydrogenase); series mostly up to 57.5 µM. The essentials:
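KDM5BDeltaAP (200nM final) in 50mM HEPES pH 7.5, 0.01% Tween-20 was preincubated with compound for 10 min at room temperature. A substrate mix of 12.5uM H3K4Me3, 25uM a-ketoglutarate, ascorbate, Fe2+, NAD+ and formaldehyde dehydrogenase was then added. NADH fluorescence (340/450 nm) was read initially and after 30 min.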
On to `NC(C(=O)O)c1cc(=O)[nH]o1` (centres undefined), for which the Potency entry was “inactive”.

Regarding `NC(N)=NOCC[C@H](N)C(=O)O`, the Potency entry was “inactive”.

In the case of `N[C@@H](Cn1oc(=O)[nH]c1=O)C(=O)O`, the Potency result is “inactive”.

With `CC(Cc1ccc(OCC(=O)O)cc1)NCC(O)c1cccc(Cl)c1` (centres undefined), the Potency result is “inactive”.

On to `C[N+]1(C)CCN(c2ccccc2)CC1`, for which the Potency entry was “inactive”.

Take `COC(=O)N1CCN(C(=O)Cc2ccc(Cl)c(Cl)c2)C(CN2CCCC2)C1` (centres undefined): the Potency result was “inactive”.

Regarding `CN1C2CCC1CC(OC(c1ccccc1)c1ccccc1N)C2` (centres undefined), the Potency result was “inactive”.

With `CC(N)Cc1c[nH]c2ccc(OCc3cccs3)cc12` (centres undefined), the Potency result is “inactive”.

On to `Nc1ccc(CCN2CCN(c3cccc(C(F)(F)F)c3)CC2)cc1`, for which the Potency result was “inactive”.

Regarding `CCCN(CCC)C1Cc2cc(OC)c(OC)cc2C1`, the Potency entry was “inactive”.

In the case of `C[N+](C)(C)CC#CCN1CCCC1=O`, the Potency entry was “inactive”.

As to `CN1CCC(c2c[nH]c3ccc(O)cc23)CC1`, the Potency entry is “inactive”.

With `CCNC(=O)[C@H]1O[C@@H](n2cnc3c(N)ncnc32)[C@H](O)[C@@H]1O`, the Potency result is “inactive”.

Take `O=[N+]([O-])c1ccc2nc(N3CCNCC3)ccc2c1`: the Potency result is “inactive”.

With `C[N+](C)(C)CC#CCOC(=O)Nc1cccc(Cl)c1`, the Potency entry was “inactive”.

For the compound `COc1ccc2[nH]cc(CCN)c2c1`, the Potency result was “inactive”.

On to `CC(N)Cc1c[nH]c2ccc(O)cc12` (centres undefined), for which the Potency result is “inactive”.

Take `CC(C)(C)c1cc(C=C(C#N)C#N)cc(C(C)(C)C)c1O`: the Potency result is “inactive”.

`C[N+]1(C)CCOC(O)(c2ccc(-c3ccc(C4(O)C[N+](C)(C)CCO4)cc3)cc2)C1` (centres undefined): the Potency result was “inactive”.
